The source of these data is PubChem BioAssay (Tox21).

Unmarked numbers belong to inactive results. Results filed as inconclusive are left out. Active and inactive are the calls of the source. Unless noted, calls come from the whole dose curve.

Assay [1] can be described thus: Nuclear factor erythroid 2-related factor 2/antioxidant responsive element (Nrf2/ARE) small molecule agonists: qHTS cell viability counter screen in human keratinocytes (AID 1919968; active = well fitted curve in the direction sought with a large enough effect in the repeat runs; an effect the other way counts as inactive or inconclusive; note: nearly all actives have a fitted effect of over 55% in size; note: potency is the fitted concentration of half-maximal effect). The procedure, abridged:
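Cytotoxicity was multiplexed with the Nrf2/ARE luciferase assay in the same wells. Stably transfected HaCaT keratinocytes were treated with test compounds for 23 h at 37 C. Cell viability was then measured by CellTiter-Fluor fluorescence.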
Background: In qHTS, concentration-response curves come from the screen itself.

Assay [2] has as its target Gonadotropin-releasing hormone receptor (Homo sapiens) (UniProt P30968). Kind of assay: Human gonadotropin-releasing hormone receptor (GnRHR) small molecule agonists, calcium flux assay in GnRHR-HEK293 cells (AID 1920063). Note: nearly all actives have a fitted effect of over 35% in size. An outline of the steps: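 Agonist activity was measured as intracellular calcium flux in HEK293 cells engineered to stably express human GnRHR. After dye loading for 1 hour at 37 C, compounds in DMSO were added and fluorescence was followed for 3 minutes.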
For orientation: Calcium flux is commonly read through the fluorescence of an indicator in the cells.

In assay [3] the target is KiSS-1 receptor (Homo sapiens) (UniProt Q969F8). Kind of assay: Human kisspeptin (KISS1R) small molecule agonists, calcium flux assay in KISS1R-HEK293 cells (AID 1920064; active = well fitted curve in the direction sought with a large enough effect in the repeat runs; an effect the other way counts as inactive or inconclusive). An outline of the steps: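 Agonist activity is monitored as intracellular calcium rise in engineered HEK293 cells carrying human KISS1R. Cells are dye-loaded for 1 h at 37 C before compound addition, and fluorescence is recorded for 3 min.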

A short description of assay [4]: G protein-coupled receptor (GPCR) small molecule agonists, calcium flux assay: HEK293 wild type cell line counter screen (AID 1920065). An outline of the steps:
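Seed cells, incubate 18 h (37 C, 5% CO2); add calcium dye, 1 h at 37 C; pin-transfer compounds, ATP control or DMSO; read fluorescence 480/540 nm each second for 3 min.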

A short description of assay [5]: p53 small molecule agonists, cell-based qHTS assay with human liver microsomes (AID 1963577).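 Note: p53 response element beta-lactamase reporter cells with liver microsomes plus NADPH.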 The procedure, abridged:
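HLM-supplemented p53RE-bla reporter assay: 16 h compound exposure at 37 C, microsomes and NADPH each 0.5 mg/mL final, read by fluorescence intensity.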

Assay [6] is described as follows: p53 small molecule agonists, cell-based qHTS assay with rat liver microsomes (AID 1963578). An outline of the steps:
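Quantitative HTS of the Tox21 10K library: p53RE-bla cells, rat liver microsomes plus NADPH at 0.5 mg/mL final each, 16 h at 37 C, beta-lactamase fluorescence detection.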

Assay [7] in a line: p53 small molecule agonists, cell-based qHTS assay with human liver microsomes: qHTS cell viability counter screen (AID 1963579). Note: nearly all actives have a fitted effect of over 45% in size. Note: potency is the fitted concentration of half-maximal effect. An outline of the steps:
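Viability of p53RE-bla cells is measured as CellTiter-Glo luminescence following a 16 h, 37 C incubation with compound, liver microsomes from human donors and NADPH.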

The nature of assay [8]: p53 small molecule agonists, cell-based qHTS assay with rat liver microsomes: qHTS cell viability counter screen (AID 1963580). Note: nearly all actives have a fitted effect of over 45% in size. An outline of the steps: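 Cytotoxicity counter screen: intracellular ATP read by CellTiter-Glo luminescence in the p53 reporter wells. HCT-116 p53RE-bla cells were treated for 16 h at 37 C alongside rat liver microsomes and NADPH, each 0.5 mg/mL final.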

The nature of assay [9]: p53 small molecule agonists, cell-based qHTS assay: qHTS cell viability counter screen (AID 1963581). Note: nearly all actives have a fitted effect of over 45% in size. An outline of the steps: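 Viability was counter-screened in parallel with the p53 agonist reporter by measuring intracellular ATP luminescence in the same HCT-116 p53RE-bla wells after 16 h compound treatment at 37 C.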
Assay [10] is described as follows: p53 small molecule agonists, cell-based qHTS assay (AID 1963582; active = well fitted activation curve with a large enough effect in the signal ratio in the repeat runs, not every such curve was filed as active; the % refers to the signal ratio). An outline of the steps: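 Cells carrying a p53-responsive bla reporter are treated with test compounds for 16 h at 37 C; beta-lactamase activity is then detected with LiveBLAzer B/G FRET substrate after 2 h at room temperature.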
Assay [11] deals with 5-hydroxytryptamine receptor 2A (Homo sapiens) (UniProt P28223). Kind of assay: 5-hydroxytryptamine receptor 2A (HTR2A) small molecule antagonists, cell-based qHTS assay (AID 1963586). Note: nearly all actives have a fitted effect of over 45% in size. An outline of the steps: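 CHO cells stably expressing human HTR2A were plated for 18 h at 37 C, then loaded with calcium dye for 1 h. Compounds were preincubated 5 min at room temperature before DOI (4 nM solution) was added. Kinetic fluorescence was read for 3 min.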

The target is the same in assay [12]. Kind of assay: 5-hydroxytryptamine receptor 2A (HTR2A) small molecule agonists, cell-based qHTS assay (AID 1963587). Note: nearly all actives have a fitted effect of over 30% in size. The procedure, abridged: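 Kinetic calcium-flux fluorescence (2 min, 1 sec intervals) after compound addition in agonist mode. HTR2A-CHO cells were cultured 18 h, then dye-loaded 1 h at 37 C.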
Assay [13] has as its target Muscarinic acetylcholine receptor M1 (Homo sapiens) (UniProt P11229). Kind of assay: Cholinergic receptor muscarinic 1 (CHRM1) small molecule antagonists, cell-based qHTS assay (AID 1963588). Note: nearly all actives have a fitted effect of over 40% in size. The procedure, abridged: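 Compounds were tested at 15 concentrations in three independent runs. Dye-loaded CHRM1-CHO cells were exposed 5 min at room temperature before stimulation by acetylcholine added at 50nM. Intracellular calcium was read kinetically on FDSS for 3 min.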

Assay [14] shares this target. Kind of assay: Cholinergic receptor muscarinic 1 (CHRM1) small molecule agonists, cell-based qHTS assay (AID 1963589). Note: nearly all actives have a fitted effect of over 35% in size. An outline of the steps: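 Cells were plated and incubated 18 h at 37 C/5% CO2, loaded with calcium dye for 1 h at 37 C, then treated with compounds in DMSO. Fluorescence was recorded kinetically at 1 sec intervals.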
A short description of assay [15]: cAMP Responsive Elements (CRE) small molecule agonists, cell-based qHTS assay (AID 1963590). An outline of the steps: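 Cells carrying a CRE-driven beta-lactamase reporter (HEK 293T) are seeded, incubated overnight (18 h), and treated with test compounds for 3 h at 37 C; reporter activity is then detected with a FRET substrate after 2 h at room temperature.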
Assay [16] is described as follows: cAMP Responsive Elements (CRE) small molecule antagonists, cell-based qHTS assay (AID 1963591; active = well fitted inhibition curve with a large enough effect in the signal ratio in the repeat runs, not every such curve was filed as active; the % refers to the signal ratio). The procedure, abridged: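 Cells (CRE-bla HEK 293T, DMEM with 10% dialyzed FBS and 25 mM HEPES) are seeded and incubated 18 h. Compounds are added with NKH477 agonist at 0.25 uM final for 3 h, then FRET substrate for 2 h.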
Assay [17] deals with D(2) dopamine receptor (Homo sapiens) (UniProt P14416). Kind of assay: Dopamine D2 receptor (DRD2) small molecule agonists, cell-based qHTS assay (AID 1963594). Note: nearly all actives have a fitted effect of over 35% in size. The procedure, abridged: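 cAMP accumulation in DRD2-HEK293 cells measured by HTRF after 1 h detection; compounds added 10 min before NKH477 (200nM […]) forskolin-analogue stimulation, 30 min at room temperature, with Ro20-1724 present at 0.1 mM final.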

For assay [18] the target is unchanged. Kind of assay: Dopamine D2 receptor (DRD2) small molecule antagonists, cell-based qHTS assay (AID 1963595; active = well fitted inhibition curve with a large enough effect in the signal ratio in the repeat runs, with a control signal flat; the % refers to the signal ratio). The procedure, abridged:
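Stable D2 receptor HEK293 line, 24 h after seeding. Compound preincubated 10 min, then quinpirole (12 nM) with forskolin analogue NKH477 (200 nM), 30 min, room temperature. Detection by time-resolved FRET of cAMP.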

The target in assay [19] is Beta-2 adrenergic receptor (Homo sapiens) (UniProt P07550). Kind of assay: Adrenergic beta2 receptor (ADRB2) small molecule antagonists, cell-based qHTS assay (AID 1963592). Note: series mostly up to about 92 µM; nearly all actives have a fitted effect of over 50% in size. An outline of the steps: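 Assay format: CHO-ADRB2 cells, 18-20hr seeding at 37C/5% CO2, then compound plus 1nM isoproterenol agonist mix for 0.5hr RT. Homogeneous time-resolved fluorescence cAMP detection after 1hr, expressed as 665/615 nm ratio.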
Beta-2 adrenergic receptor (Homo sapiens), sequence (P07550 whole entry, looked up): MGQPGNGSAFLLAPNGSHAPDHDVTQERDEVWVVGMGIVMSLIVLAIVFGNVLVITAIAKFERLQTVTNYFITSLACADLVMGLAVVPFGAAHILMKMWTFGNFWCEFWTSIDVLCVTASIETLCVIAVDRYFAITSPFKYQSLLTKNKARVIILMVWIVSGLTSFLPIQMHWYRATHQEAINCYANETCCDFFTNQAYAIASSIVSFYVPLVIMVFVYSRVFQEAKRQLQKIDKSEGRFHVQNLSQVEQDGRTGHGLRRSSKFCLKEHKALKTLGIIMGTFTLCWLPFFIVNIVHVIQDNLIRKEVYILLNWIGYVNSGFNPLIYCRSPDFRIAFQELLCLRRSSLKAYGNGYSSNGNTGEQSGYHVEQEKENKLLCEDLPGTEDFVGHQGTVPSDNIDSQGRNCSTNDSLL

Muscarinic acetylcholine receptor M1 (Homo sapiens), sequence (P11229 whole entry, looked up): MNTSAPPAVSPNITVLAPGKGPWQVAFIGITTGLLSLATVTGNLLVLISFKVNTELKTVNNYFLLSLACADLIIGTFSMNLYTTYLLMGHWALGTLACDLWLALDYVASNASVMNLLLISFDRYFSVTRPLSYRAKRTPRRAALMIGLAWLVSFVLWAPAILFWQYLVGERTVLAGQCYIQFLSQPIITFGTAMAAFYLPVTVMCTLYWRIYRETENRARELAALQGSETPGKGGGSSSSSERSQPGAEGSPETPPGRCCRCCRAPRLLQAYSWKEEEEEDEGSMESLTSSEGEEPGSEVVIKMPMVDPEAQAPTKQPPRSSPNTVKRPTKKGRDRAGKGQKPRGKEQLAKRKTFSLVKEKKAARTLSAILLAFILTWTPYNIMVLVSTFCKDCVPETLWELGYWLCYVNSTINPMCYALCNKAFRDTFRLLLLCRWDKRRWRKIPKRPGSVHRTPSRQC
Gonadotropin-releasing hormone receptor (Homo sapiens), sequence (P30968 whole entry, looked up): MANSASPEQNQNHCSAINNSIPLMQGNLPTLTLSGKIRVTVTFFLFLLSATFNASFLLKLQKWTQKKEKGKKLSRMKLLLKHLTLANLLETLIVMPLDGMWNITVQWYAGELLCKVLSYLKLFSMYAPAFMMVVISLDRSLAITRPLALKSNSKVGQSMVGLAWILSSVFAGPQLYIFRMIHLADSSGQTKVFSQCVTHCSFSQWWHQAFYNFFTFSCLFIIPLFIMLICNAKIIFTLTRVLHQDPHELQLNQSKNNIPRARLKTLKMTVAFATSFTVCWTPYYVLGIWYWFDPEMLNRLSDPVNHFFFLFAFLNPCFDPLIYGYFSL
D(2) dopamine receptor (Homo sapiens), sequence (P14416 whole entry, looked up): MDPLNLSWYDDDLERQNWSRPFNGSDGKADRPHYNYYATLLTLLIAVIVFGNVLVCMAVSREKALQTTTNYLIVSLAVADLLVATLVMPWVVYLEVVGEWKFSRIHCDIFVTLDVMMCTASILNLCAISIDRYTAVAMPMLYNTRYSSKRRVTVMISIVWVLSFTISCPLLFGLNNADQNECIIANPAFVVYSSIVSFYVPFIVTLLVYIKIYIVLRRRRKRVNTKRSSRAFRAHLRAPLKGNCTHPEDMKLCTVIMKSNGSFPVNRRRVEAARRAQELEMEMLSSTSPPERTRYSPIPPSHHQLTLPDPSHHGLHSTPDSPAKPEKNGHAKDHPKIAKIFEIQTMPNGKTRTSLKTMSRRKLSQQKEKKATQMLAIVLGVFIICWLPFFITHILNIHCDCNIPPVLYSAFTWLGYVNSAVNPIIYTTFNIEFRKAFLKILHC
5-hydroxytryptamine receptor 2A (Homo sapiens), sequence (P28223 whole entry, looked up): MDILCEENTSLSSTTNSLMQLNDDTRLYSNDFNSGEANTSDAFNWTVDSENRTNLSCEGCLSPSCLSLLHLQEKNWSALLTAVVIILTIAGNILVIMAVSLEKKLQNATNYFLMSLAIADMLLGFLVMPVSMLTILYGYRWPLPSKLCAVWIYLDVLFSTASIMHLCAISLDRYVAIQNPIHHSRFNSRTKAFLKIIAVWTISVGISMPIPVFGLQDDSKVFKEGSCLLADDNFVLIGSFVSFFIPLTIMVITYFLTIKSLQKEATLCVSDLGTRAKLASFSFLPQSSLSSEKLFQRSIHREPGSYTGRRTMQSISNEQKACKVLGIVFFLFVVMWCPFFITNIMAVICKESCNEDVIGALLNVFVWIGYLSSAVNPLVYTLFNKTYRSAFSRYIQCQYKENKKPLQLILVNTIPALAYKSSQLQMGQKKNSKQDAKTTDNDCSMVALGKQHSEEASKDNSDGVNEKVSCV
KiSS-1 receptor (Homo sapiens), sequence (Q969F8 whole entry, looked up): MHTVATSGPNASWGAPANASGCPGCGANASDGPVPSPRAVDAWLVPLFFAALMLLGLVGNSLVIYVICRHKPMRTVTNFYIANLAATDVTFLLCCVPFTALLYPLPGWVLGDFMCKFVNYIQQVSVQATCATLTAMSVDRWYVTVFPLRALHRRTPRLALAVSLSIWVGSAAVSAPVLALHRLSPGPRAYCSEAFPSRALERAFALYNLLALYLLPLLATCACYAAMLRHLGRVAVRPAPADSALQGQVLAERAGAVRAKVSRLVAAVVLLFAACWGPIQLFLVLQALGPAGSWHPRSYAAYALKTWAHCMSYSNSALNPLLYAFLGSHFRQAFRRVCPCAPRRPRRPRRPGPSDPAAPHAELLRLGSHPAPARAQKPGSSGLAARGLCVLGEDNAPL

Turning to `Cc1c(C(=O)O)cccc1[N+](=O)[O-]`, the Potency result in assay [1], in [2], in [3], in assay [4], in assay [5] and in assay [6] was “inactive” throughout. The Potency result in assay [8], in [9], in [10], in [11], in [12] and in assay [13] was “inactive” throughout. In addition, the Potency result in assay [14], in assay [15], in assay [16], in assay [17] and in assay [18] was “inactive” in each case. Further, the Potency in assay [7] is 23.3 µM (active).
In the case of `CCC(C)OC(=O)N1CCCCC1CCO` (stereo not drawn), the Potency entry in assay [1], in [2], in [3], in [4], in assay [5] and in assay [6] was “inactive” each time. Further, the Potency result in assay [7], in assay [8], in assay [9], in assay [10], in assay [11] and in assay [12] was “inactive” throughout. The Potency result in assay [13], in assay [14], in assay [15], in assay [16], in assay [19] and in assay [17] was “inactive” each time. For the same compound, the Potency entry in assay [18] was “inactive”.
Take `CCCCCCCCCCCCSC#N`: the Potency entry in assay [1], in assay [2], in [3], in assay [4], in [5] and in assay [6] was “inactive” throughout. The Potency result in assay [7], in assay [8], in assay [9], in [10], in [11] and in assay [12] was “inactive” each time. Further, the Potency result in assay [13], in assay [14], in assay [15], in assay [19] and in assay [17] was “inactive” each time.
With `CCCCCCC1CCC(=O)O1` (stereo not drawn), the Potency result in assay [1], in [2], in assay [3], in assay [4], in assay [5] and in assay [6] was “inactive” in each case. The Potency entry in assay [7], in assay [8], in assay [9], in [10], in assay [11] and in assay [12] was “inactive” each time. Moreover, the Potency result in assay [13], in assay [14], in assay [16], in assay [19], in assay [17] and in [18] was “inactive” in each case.
`CCC(C)(C)C1CCC(O)CC1` (stereo not drawn): the Potency entry in [1], in [2], in assay [3], in assay [4], in [5] and in assay [6] was “inactive” each time. The Potency result in assay [7], in [8], in assay [9], in [10], in [11] and in assay [12] was “inactive” in each case. Further, the Potency result in assay [13], in assay [14], in [15], in [16], in assay [19] and in [17] was “inactive” throughout. For the same compound, in assay [18], the Potency entry is “inactive”.
Turning to `CC(C)(c1ccc(Oc2ccc(N)cc2)cc1)c1ccc(Oc2ccc(N)cc2)cc1`, the Potency in [1] is 38.6 µM (active). Moreover, the Potency result in assay [2], in assay [3], in assay [4], in [5], in assay [6] and in [7] was “inactive” in each case. Also, the Potency entry in assay [8], in assay [9], in assay [10], in [11], in assay [12] and in [13] was “inactive” each time. The Potency entry in [14], in [15], in assay [16], in [19], in assay [17] and in assay [18] was “inactive” in each case.
On to `Cc1c[nH]c(=O)[nH]c1=O`, for which the Potency result in [1], in assay [2], in [3], in assay [4], in assay [5] and in assay [6] was “inactive” in each case. Also, the Potency result in [7], in assay [8], in assay [9], in assay [10], in assay [11] and in [12] was “inactive” throughout. Also, the Potency entry in assay [13], in [14], in assay [15], in assay [16], in assay [19] and in assay [17] was “inactive” each time.
